Our source for the Percent Effect values is ChEMBL document CHEMBL3988442, “University of Dundee, Small-Polar-MMV Screening Library” (2021).

Parameters in all cases: scale not given: direction of the effect not stated beside the values
The target of assay [1] is Protein translocase subunit SecA (Escherichia coli (strain K12)) (UniProt P10408). The assay is described as follows: Assay to Identify E. coli SecA ATPase Inhibitors. Conditions: 30 µM. The assay is classed as functional.
In assay [2] the target is T1, Ubiquitin-activating enzyme e1, putative (Leishmania donovani (strain BPK282A1)) (UniProt E9BSI1).
T1 sequence (whole entry): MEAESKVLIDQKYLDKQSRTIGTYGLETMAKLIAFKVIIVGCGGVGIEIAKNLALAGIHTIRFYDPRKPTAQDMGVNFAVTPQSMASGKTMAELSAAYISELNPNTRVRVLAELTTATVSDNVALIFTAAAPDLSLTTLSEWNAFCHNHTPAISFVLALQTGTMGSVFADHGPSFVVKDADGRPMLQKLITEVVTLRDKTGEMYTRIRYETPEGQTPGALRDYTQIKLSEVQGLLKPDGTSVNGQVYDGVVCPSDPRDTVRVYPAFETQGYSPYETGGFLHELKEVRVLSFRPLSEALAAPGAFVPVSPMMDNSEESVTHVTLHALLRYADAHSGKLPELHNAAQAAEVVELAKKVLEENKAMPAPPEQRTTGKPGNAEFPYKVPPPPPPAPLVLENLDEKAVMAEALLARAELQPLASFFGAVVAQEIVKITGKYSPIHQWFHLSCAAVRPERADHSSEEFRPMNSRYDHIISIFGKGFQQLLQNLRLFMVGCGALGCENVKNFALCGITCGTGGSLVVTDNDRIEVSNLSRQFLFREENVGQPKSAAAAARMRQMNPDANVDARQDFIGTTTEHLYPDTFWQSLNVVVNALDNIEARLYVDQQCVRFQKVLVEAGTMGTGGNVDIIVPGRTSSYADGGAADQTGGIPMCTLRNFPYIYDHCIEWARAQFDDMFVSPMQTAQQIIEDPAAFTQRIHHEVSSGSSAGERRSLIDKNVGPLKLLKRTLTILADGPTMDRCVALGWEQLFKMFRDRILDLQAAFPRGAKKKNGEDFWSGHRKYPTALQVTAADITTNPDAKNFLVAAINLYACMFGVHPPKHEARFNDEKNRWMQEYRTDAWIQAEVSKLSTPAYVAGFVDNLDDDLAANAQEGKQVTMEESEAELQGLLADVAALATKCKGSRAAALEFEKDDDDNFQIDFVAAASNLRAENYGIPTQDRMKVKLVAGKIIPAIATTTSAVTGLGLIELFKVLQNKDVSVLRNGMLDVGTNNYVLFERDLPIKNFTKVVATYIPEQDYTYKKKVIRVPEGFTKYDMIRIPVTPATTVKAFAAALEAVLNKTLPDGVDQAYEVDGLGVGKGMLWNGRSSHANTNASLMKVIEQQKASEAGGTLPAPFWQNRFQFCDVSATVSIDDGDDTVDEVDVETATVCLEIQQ
The assay is described as follows: Leishmania donovani Ubiquitin Activating Enzyme (LdE1). Conditions: 30 µM. In kind it is functional.

Assay [3] has as its target AMP-activated protein kinase, AMPK (Homo sapiens) (UniProt P54646+O43741+P54619+Q9UGJ0+Q9Y478+Q13131+Q9UGI9). The experiment in a line: AMP-dependent Kinase enzyme assay. An in vitro enzyme assay that detects ADP turnover that is directly proportional to AMPK activity. This uses naive AMPK that is activated during the assay with MK-8722. Conditions: 30 µM. The assay is classed as functional.

Assay [4] has as its target Sialic acid-binding Ig-like lectin 9 (Homo sapiens) (UniProt Q9Y336). The assay is described as follows: Hs-Siglec9 ALPHAscreen SOP 20170721. Conditions: 10 µM.
Another assay deals with Trypanosoma cruzi. The assay is described as follows: Trypanosoma cruzi phosphomannomutase and mannose-1-phosphate guanylyltransferase assay. The assay is classed as functional. Conditions: 10 µM.
For assay [5], the target named is T2, Arginase-2, mitochondrial (Homo sapiens) (UniProt P78540).
T2 sequence (whole entry): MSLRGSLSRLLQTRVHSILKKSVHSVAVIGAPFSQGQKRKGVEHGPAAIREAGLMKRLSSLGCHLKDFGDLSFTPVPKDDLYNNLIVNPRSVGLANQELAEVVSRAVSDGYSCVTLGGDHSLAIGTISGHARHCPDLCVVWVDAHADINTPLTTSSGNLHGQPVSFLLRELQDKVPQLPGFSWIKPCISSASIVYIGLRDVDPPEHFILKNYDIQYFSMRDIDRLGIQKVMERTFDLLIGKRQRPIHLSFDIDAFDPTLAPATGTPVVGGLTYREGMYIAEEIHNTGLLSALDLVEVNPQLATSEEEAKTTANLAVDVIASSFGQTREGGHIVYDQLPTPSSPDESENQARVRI
The assay is described as follows: in vitro enzyme assay to detect the production of urea directly proportional to the activity of Arginase II. Note: in the data most compounds retested in dose-response had high values. In kind it is functional. Conditions: 33.3 µM.

Assay [6] concerns the target T3, Proteasome subunit beta (Trypanosoma cruzi) (UniProt O96673).
T3 sequence (whole entry): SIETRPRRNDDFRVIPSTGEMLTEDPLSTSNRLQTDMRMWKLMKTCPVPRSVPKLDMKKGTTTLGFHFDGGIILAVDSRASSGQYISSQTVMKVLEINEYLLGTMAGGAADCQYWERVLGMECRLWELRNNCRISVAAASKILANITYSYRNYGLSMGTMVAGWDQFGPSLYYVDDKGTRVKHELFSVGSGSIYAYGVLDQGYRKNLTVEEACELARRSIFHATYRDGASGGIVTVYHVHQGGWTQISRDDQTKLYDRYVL
The assay is described as follows: Trypanosoma cruzi proteasome chymotrypsin-like activity (TcProtChymo) assay. Note: in the data most compounds retested in dose-response had high values. In kind it is functional. Conditions: 9.37 µM.

A further assay is filed under the species Homo sapiens. The assay is described as follows: To identify inhibition of the IFN signalling (Jak-Stat) pathway via expression of an eGFP reporter gene under the control of an IFN-stimulated response element (ISRE) containing MxA promoter. The assay is classed as functional. Conditions: 30 µM. (A reporter such as luciferase makes a cellular process visible.)

Assay [7] deals with T4, Tyrosyl-tRNA synthetase, putative (Trypanosoma cruzi (strain CL Brener)) (UniProt Q4DSP6).
T4 sequence (whole entry): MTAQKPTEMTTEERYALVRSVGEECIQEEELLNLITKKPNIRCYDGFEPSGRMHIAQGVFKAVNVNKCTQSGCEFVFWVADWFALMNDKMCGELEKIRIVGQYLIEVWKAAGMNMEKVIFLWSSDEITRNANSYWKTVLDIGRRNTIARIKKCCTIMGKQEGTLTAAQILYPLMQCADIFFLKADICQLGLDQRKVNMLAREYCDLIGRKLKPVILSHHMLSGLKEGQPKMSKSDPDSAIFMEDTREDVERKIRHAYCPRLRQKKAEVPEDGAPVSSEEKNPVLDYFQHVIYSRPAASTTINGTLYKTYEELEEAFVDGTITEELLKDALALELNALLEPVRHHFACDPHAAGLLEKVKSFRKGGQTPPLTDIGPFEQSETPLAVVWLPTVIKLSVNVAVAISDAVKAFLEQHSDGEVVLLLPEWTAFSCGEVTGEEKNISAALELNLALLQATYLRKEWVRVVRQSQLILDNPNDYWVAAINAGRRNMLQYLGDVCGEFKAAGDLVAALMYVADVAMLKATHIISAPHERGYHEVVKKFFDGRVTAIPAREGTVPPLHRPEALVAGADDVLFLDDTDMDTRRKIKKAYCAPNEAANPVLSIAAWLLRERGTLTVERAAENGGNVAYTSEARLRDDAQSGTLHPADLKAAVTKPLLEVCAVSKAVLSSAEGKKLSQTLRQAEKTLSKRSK
The experiment in a line: Trypanosoma cruzi tyrosyl tRNA synthetase (TcYRS) _High Tyrosine SOP. Note: in the data most compounds retested in dose-response had high values. The assay is classed as functional. Conditions: 30 µM.

Assay [8] deals with T4, Tyrosyl-tRNA synthetase, putative (Trypanosoma cruzi (strain CL Brener)). The assay is described as follows: Trypanosoma cruzi tyrosyl tRNA synthetase (TcYRS) SOP. In kind it is functional. Conditions: 30 µM.
Assay [9] deals with Chromo domain-containing protein 1 (Saccharomyces cerevisiae (strain ATCC 204508 / S288c) (Baker's yeast)) (UniProt P32657). The assay is described as follows: ScCHD-1 Enzyme Inhibition Assay. Note: in the data most compounds retested in dose-response had high values. Conditions: 30 µM. In kind it is functional.
Sequence of Chromo domain-containing protein 1 (Saccharomyces cerevisiae (strain ATCC 204508 / S288c) (Baker's yeast)) (P32657 whole entry, the tested form may be a part): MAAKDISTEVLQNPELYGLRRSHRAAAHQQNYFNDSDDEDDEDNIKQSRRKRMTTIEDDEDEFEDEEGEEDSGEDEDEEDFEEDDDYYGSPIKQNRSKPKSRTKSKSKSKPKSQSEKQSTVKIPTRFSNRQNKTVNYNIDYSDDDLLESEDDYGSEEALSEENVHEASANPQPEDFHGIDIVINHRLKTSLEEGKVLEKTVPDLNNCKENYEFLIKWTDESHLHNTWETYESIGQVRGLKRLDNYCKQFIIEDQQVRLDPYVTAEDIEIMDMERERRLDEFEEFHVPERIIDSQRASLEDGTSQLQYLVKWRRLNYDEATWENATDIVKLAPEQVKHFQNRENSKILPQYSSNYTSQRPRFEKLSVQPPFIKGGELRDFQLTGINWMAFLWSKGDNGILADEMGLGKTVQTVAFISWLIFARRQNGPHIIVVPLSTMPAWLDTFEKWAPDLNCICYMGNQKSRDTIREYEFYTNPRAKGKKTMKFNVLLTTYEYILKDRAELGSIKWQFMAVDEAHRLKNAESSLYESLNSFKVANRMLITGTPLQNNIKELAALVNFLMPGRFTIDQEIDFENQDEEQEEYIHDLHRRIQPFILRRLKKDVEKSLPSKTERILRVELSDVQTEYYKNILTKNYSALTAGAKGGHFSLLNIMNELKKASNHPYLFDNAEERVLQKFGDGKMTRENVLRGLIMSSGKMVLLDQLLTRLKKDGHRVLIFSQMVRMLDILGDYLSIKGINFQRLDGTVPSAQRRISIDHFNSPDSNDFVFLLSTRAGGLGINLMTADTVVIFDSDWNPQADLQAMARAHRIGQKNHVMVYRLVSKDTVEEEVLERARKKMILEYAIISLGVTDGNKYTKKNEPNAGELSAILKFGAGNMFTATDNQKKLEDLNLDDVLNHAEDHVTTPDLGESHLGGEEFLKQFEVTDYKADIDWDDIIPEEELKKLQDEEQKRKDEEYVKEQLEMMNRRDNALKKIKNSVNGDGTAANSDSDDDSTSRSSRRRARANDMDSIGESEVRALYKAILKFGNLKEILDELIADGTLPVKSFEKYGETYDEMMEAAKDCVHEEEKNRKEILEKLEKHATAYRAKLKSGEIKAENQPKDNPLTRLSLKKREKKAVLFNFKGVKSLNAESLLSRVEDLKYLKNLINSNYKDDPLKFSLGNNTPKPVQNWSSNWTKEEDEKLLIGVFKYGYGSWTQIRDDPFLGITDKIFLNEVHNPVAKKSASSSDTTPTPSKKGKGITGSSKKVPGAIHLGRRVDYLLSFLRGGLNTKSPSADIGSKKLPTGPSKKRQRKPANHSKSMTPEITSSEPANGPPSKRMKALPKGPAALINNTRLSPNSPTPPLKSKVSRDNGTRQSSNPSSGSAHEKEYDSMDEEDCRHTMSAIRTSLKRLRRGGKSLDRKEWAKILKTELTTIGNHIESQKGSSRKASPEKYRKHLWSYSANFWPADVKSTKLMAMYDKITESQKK

For some assays here: Results with a measured potency or affinity are listed apart.

Sequence of Protein translocase subunit SecA (Escherichia coli (strain K12)) (P10408 whole entry): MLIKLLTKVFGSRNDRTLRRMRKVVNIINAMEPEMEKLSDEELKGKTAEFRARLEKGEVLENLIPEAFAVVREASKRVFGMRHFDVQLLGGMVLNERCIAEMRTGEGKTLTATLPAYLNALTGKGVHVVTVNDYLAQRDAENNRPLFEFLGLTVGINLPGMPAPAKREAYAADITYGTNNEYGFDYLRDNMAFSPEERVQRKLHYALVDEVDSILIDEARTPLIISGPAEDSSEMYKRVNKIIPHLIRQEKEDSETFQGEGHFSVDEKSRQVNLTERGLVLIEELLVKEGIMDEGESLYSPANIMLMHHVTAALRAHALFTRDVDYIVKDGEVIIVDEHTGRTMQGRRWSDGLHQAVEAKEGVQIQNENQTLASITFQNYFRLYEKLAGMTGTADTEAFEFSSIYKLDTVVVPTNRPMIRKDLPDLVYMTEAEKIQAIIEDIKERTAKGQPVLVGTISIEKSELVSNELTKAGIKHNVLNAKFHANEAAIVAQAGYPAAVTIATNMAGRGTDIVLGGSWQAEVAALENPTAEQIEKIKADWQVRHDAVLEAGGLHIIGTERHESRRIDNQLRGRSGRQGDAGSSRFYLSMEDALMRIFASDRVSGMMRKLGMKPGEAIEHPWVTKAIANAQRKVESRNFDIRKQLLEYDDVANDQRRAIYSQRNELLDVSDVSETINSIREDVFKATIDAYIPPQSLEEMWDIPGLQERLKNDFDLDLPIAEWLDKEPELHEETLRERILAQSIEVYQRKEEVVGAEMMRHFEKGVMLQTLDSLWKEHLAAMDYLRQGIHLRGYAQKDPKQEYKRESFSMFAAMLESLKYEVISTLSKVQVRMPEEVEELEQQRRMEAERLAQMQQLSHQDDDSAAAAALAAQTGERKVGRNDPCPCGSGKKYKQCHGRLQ
Sequence of Sialic acid-binding Ig-like lectin 9 (Homo sapiens) (Q9Y336 whole entry): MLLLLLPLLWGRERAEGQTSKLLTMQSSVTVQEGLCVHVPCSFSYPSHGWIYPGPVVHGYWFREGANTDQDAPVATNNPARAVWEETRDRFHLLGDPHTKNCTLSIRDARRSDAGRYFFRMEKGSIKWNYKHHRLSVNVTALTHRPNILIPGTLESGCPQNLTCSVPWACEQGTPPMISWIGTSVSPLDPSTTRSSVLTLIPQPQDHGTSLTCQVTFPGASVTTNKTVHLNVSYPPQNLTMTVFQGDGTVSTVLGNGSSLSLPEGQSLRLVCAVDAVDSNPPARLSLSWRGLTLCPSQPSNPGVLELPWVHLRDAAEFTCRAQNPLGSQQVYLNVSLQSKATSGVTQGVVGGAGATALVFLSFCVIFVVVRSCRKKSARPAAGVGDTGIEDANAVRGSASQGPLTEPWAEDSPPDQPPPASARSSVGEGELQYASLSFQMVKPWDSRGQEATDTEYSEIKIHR

`O=C1CC(c2cccnc2)C2(CCN(S(=O)(=O)C3CC3)CC2)N1` (stereo not given): the Percent Effect was -5.32% in [1]; 8.11% in assay [2]; 1.06% in [3]; -2.02% in assay [4]; 3.42% with Trypanosoma cruzi; -4.78% in assay [5]. Besides, the Percent Effect in assay [6] is 15.3%; in the assay listed under Homo sapiens, -9.26%; in [7], 4.32%; in assay [8], 12.8%; in [9], 2.44%.
For the compound `O=C(c1ccc2c(c1)OCO2)N1CCCC(n2cccn2)C1` (stereo not given), the Percent Effect was -1.59% in assay [1]; 10.8% in [2]; -7.46% in [3]; -3.52% in assay [4]; 7.64% with Trypanosoma cruzi; -4.01% in [5]. Also, the Percent Effect is 3.24% in [6]; 27.9% in the assay filed under Homo sapiens; 8.37% in assay [7]; 11.1% in assay [8]; -7.12% in [9].
`CC(C)NC(=O)NCCCc1cc(N)n(-c2ccccc2)n1`: the Percent Effect in assay [1] is -2.64%; in assay [2], 5.48%; in assay [3], -7.43%; in [4], 15.8%; in the assay on Trypanosoma cruzi, 5.09%; in [5] it was -6.82%. Also, the Percent Effect in [6] is 24.8%; in the assay filed under Homo sapiens it was 14.3%; in [7], 5.38%; in assay [8], 17.5%; in assay [9], -8.17%.
In the case of `CC(=O)N1CCCC1c1cccc(Cc2ccccc2F)n1` (stereo not given), the Percent Effect in assay [1] is -3.38%; in assay [2], -9.46%; in [3], 3.81%; in assay [4], -1.05%; in the assay on Trypanosoma cruzi, -2.77%; in [5], -1.62%. The Percent Effect was -1.25% in assay [6]; 26.6% in the assay listed under Homo sapiens; -4.3% in assay [7]; -9.09% in assay [8]; 3.67% in assay [9].
As for `O=C1NC2(CCN(C(=O)Cc3ccsc3)CC2)CC1c1ccncc1` (stereo not given), the Percent Effect in assay [1] is 2.65%; in assay [2], 10.4%; in [3], 2.31%; in assay [4] it was -7.01%; with Trypanosoma cruzi it was -7.99%; in [5] it was 16.1%. Moreover, the Percent Effect is 11.1% in assay [6]; 5.79% in the assay listed under Homo sapiens; 6.35% in assay [7]; 14.1% in assay [8]; -9.26% in [9].
For `c1ccc2oc(NC3CCCN(Cc4noc(C5CC5)n4)C3)nc2c1` (stereo not given), the Percent Effect in [1] is -1.73%; in assay [2], -5.41%; in assay [3], -1.19%; in [4], -0.829%; in the assay on Trypanosoma cruzi, 4.63%; in [5] it was 3.81%. In addition, the Percent Effect in assay [6] is 7.93%; in the assay filed under Homo sapiens, -1.13%; in assay [7] it was 2.65%; in [8], 4.88%; in assay [9], 5.42%.
In the case of `CCN(CC1CCCO1)C(=O)Nc1ccc(F)cc1OC` (stereo not given), the Percent Effect in assay [1] was -3.45%; in [2], 17.7%; in [3], -6.96%; in assay [4], 10.6%; in the assay on Trypanosoma cruzi it was 6.14%; in assay [5], 3.8%. Also, the Percent Effect is 4.5% in assay [6]; -28.1% in the assay filed under Homo sapiens; 4.43% in [7]; 16.5% in [8]; -7.51% in [9].
In the case of `Cc1ccc(-c2nc(CN3CCc4nn(C)c(=O)cc4C3)no2)cc1`, the Percent Effect in assay [1] is -1.55%; in [2], -24.3%; in assay [3] it was 7.36%; in assay [4] it was -4.73%; with Trypanosoma cruzi, 5.75%; in assay [5], 2.81%. The Percent Effect in [6] was -12.8%; in the assay filed under Homo sapiens it was 2.86%; in assay [7], -0.493%; in assay [8] it was -1.24%; in assay [9], -4.17%.
Consider `Cc1ccccc1C(=O)CN1C(=O)c2ccccc2CS1(=O)=O`, for which the Percent Effect in assay [1] is -2.33%; in assay [2], -10.8%; in [3], 2.31%; in assay [4] it was -3.21%; in the assay with Trypanosoma cruzi, -5.41%; in [5], -2.86%. For the same compound, the Percent Effect in assay [6] was 12.8%; in the assay filed under Homo sapiens, 18.7%; in [7], -25.9%; in assay [8], -31.7%; in assay [9], 14.8%.
As to `COCC(c1cccc(C(F)(F)F)c1)N(C)C(=O)c1cc(C)n[nH]1` (stereo not given), the Percent Effect in assay [1] is 0.248%; in assay [2], 18.4%; in [3] it was -1.4%; in assay [4] it was -4.5%; in the assay with Trypanosoma cruzi, -3.01%; in [5], 2.68%. Further, the Percent Effect is 9.02% in assay [6]; 0.723% in the assay filed under Homo sapiens; 1.47% in assay [7]; 12.2% in assay [8]; -13% in assay [9].
